Shiga inhibitor = A qHTS for Small Molecule Inhibitors of Shiga Toxin. Vero cells, Shiga toxin protein synthesis inhibition reporter. inhibition, % at 38.7 µM. 290,000 tested, 9.2% active; in the data active = inhibition mostly above about 28%, no sharp cut-off; inactive = mostly below about 43%; note: 0% is about no effect
NS1 function inh = qHTS Assay for Inhibitors of Influenza NS1 Protein Function | 270,000 tested, 0.4% active | Potency, µM (series often up to 46.1 µM), without a hit: at the top dose activity, positive = more growth; calls by dose curve; note: potency is the fitted concentration of half-maximal effect; actives are rising curves; nearly all actives have a fitted effect of over 50% in size
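A cell-based growth assay was used: compounds that relieve NS1-induced slow growth of budding yeast raise OD600. Assay medium was yeast nitrogen base with ammonium sulphate and -URA supplement, pH 6.0, with 2% galactose.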
Pf growth 48h = Primary qHTS for delayed death inhibitors of the malarial parasite plastid, 48 hour incubation; P. falciparum luciferase growth in erythrocytes, 48 h; Potency, µM (titrated, usually from 28.7 µM), without a hit: top-dose activity change, negative = inhibition, actives largely listed as inhibitors; 310,000 tested, 5.9% active; note: potency is the fitted concentration of half-maximal effect; % is set by controls: 0 for no effect and ±100 for the full control effect
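Luciferase-expressing parasites in RBCs, 2% Hct / 0.1% parasitemia final; RPMI 1640 + 0.5% Albumax; 37 C, 5% CO2, one generation; luminescence read-out, lower signal = inhibition.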
CHX counter = Cycloheximide Counterscreen for Small Molecule Inhibitors of Shiga Toxin; cell reporter, cycloheximide protein synthesis inhibition counterscreen; max response, %; 300,000 tested, 12% active; in the data active = max response mostly above about 13%, no sharp cut-off; inactive = mostly below about 14%; note: read at 38.3 µM for the half of the compounds with a filed dose; 0% is about no effect
Pf growth 96h = Primary qHTS for delayed death inhibitors of the malarial parasite plastid, 96 hour incubation; AID 504834, 2011; Potency, µM (top dose mostly 28.7 µM), for the others: at the top dose activity change, negative = inhibition, usual class: inhibitors; P. falciparum luciferase reporter growth, 96 h; 320,000 tested, 6.9% active; note: potency is the fitted concentration of half-maximal effect; % is set by controls: 0 for no effect and ±100 for the full control effect
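Readout is luminescence from an integrated firefly luciferase in P. falciparum. Red cells, 2% hematocrit and 0.05% parasitemia final, were cultured with compound through two parasite generations (96 hours) at 37 C, 5% CO2.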
FBPA Giardia inh = qHTS Assay for Inhibitors of Fructose-1,6-bisphosphate Aldolase from Giardia Lamblia; A8B2U2; purified Giardia FBPA; Potency, µM (top dose mostly 59.6 µM), without a hit: at the top dose activity, negative = inhibition, usual class: inhibitors; 290,000 tested, 0.71% active; AID 2451, 2010; note: potency is the fitted concentration of half-maximal effect; % is set by controls: 0 for no effect and ±100 for the full control effect; nearly all actives have a fitted effect of over 55% in size
Target sequence (A8B2U2 whole entry, looked up): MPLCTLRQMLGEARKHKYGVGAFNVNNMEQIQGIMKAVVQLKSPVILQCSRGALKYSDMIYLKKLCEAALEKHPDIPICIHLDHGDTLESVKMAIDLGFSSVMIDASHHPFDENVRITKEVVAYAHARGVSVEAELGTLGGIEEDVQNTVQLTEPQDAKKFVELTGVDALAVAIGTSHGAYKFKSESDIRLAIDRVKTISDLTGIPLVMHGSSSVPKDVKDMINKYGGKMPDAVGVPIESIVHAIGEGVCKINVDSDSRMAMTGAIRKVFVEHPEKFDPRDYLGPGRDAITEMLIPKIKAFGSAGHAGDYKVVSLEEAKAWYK
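40 nM FBPA preincubated 10 min at RT with compound (up to 57.5 uM final), then substrate plus GAPDH/TPI/NAD/arsenate coupling and diaphorase/resazurin added. Fluorescence read after 20 min at RT, 525/598 nm.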
* = called active by the depositor; u = inconclusive; x = no result given; [ ] = remark or other dose. The list is not random: actives were taken first. Their share in the collection is about 21%. Unless noted, calls come from the whole dose curve; as a rule, active = well fitted curve in the direction sought with a large enough effect; inconclusive = small, poorly fitted or top-dose-only effect, or another doubt; inactive = no such curve, though single readings can be large; an effect the other way counts as inactive or inconclusive.

SMILES	Shiga inhibitor	NS1 function inh	Pf growth 48h	CHX counter	Pf growth 96h	FBPA Giardia inh
Cc1nnc(SCC(=O)c2ccc(Cl)cc2)s1	87*	3%	165%	43*	0%	-3%
O=C(c1cccs1)N1CCCC(c2nc3c(nnn3Cc3ccccc3)c(=O)[nH]2)C1 (configuration not stated)	-5	3%	8.3µM*	-4	5.9µM*	6%
O=c1c2cccc3c2c(nn1CN1CCOCC1)-c1ccccc1-3	2	-66%	46%	3	u	3%
Cn1c(=O)c2ncn(CC(=O)N=Nc3c(O)[nH]c4ccccc34)c2n(C)c1=O	15	x	12µM*	9	34%[1.15 µM]	4%
Cc1ccc(S(=O)(=O)NCC(=O)OCC(=O)NCc2cccs2)cc1	x	x	20%	x	44%	x
Cc1csc2c(=O)sc(NC(=O)c3ccco3)nc12	19	-35%	21%	9	41%	-1%
Cc1cc(C)nc(-n2ncc3c2CC(c2cccc(Cl)c2)CC3=O)n1 (configuration not stated)	-14	x	u	1	4.1µM*	6%
O=c1[nH]c(C2CCCN(S(=O)(=O)c3ccccc3Cl)C2)nc2c1nnn2Cc1ccc2c(c1)OCCO2 (configuration not stated)	-11	9%	u	-2	13µM*	x
CCOC(=O)c1c(C(=O)OCC)c(C)n(Cc2cc(OC)c(OC)c(OC)c2)c1C	6	-5%	u	-1	12µM*	5%
COc1ccccc1-n1cc([C@@H]2C[C@H]3CN(c4ccccc4)C(=O)[C@]34CCCN24)cn1	-3	4%	24%	-2	-2%	-2%
O=C(C1CCN(c2nc3ccc(Br)cc3s2)CC1)N1CCC2(CC1)OCCO2	59*	u	41%	30*	4.7µM*	0%
Cc1cccc(NC(=O)CCS(=O)(=O)c2cc3c(cc2Cl)NC(=O)CO3)c1	-4	16%	6%	-13	36%	x
COc1ccc(CCNC(=O)CSc2nnc(NC(C)=O)s2)cc1OC	8	14%	3%	-2	18%	-3%
O=C(NN(c1ccccc1)c1ccccc1)c1ccc([N+](=O)[O-])o1	24	x	u	27	-22%[5.75 µM]	-18%
O=C1O[C@@H]([C@H](O)[C@H](O)[C@H](O)CO)[C@@H](O)[C@@H]1O	x	6%	x	x	x	x
CC(C)c1ccc(C(=O)Nc2cccnc2)cc1	x	-44%	317%	36*	10µM*	-2%
O=C(Nc1ccc2c(c1)OCO2)c1cnc2n(c1=O)CCS2	49*	2%	105%	29*	7%	-1%
CC1CC(C)CN(S(=O)(=O)N2CCC(C(=O)NCCC3=CCCCC3)CC2)C1 (configuration not stated)	-10	x	13%	1	u	6%
COc1ccc(CC(=O)N(Cc2ccccc2)c2ccccc2)cc1S(=O)(=O)N1CCOCC1	6	2%	u	6	u	11%
COC(=O)c1ccc2nc(-c3ccc4c(c3)OCO4)cn2c1	69*	0%	110%	40*	205%	-1%
CCOC(=O)CSc1nc(C)c2ccc(C)cc2n1	44	2%	27%	12*	u	3%
CCN(CC)/C(=N\S(=O)(=O)c1ccccc1C)c1ccccc1	-12	0%	41%	-4	0%	x
CCN(Cc1ccccc1)c1ccc(/C=C(\C#N)c2ccccn2)cc1	98*	-6%	10%	56*	u	-25%
Cc1cn(C2CC(N=[N+]=[N-])C(CO)O2)c(=O)[nH]c1=O (configuration not stated)	x	x	x	x	x	5%
CCOc1cc(CNc2ccc(N3CCCC3)cc2)cc(Cl)c1OC	41*	8%	2.9µM*	20	5.2µM*	u
CCN(CC)c1ccc(S(=O)(=O)N2CCOCC2)cc1NC(=O)CN1CCc2ccccc2C1	11	-18%	10µM*	6	u	-5%

From PubChem BioAssay
